In PubChem BioAssay (NCI) one finds growth data, which are given here for 25 compounds.

About 83,000 compounds went through this panel and 20% of them were active in at least one assay; those are over-represented in the sample as a whole.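 Each cell line was grown in a 96-well plate and treated with one concentration of compound for 48 hours. Values below 10 were considered active.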 Values without a mark were called inactive. Calls of active or inactive are those of the source.

In the assay the test system is HL-60(TB) leukemia. As to the kind of experiment: NCI-60 one-dose screen, 48 h (100 = growth as untreated, 0 = no growth, -100 = all killed). The conditions noted are these: 10 µM unless noted.
With `O=C(Nc1cccc([N+](=O)[O-])c1)c1ccc2ccccc2c1O`, the growth was 39.4%. Consider `CCC(O)CC(CC)CO` (stereo not given), for which the growth is 94.2%.

Regarding `CC1(C)CC(=O)c2c(nn(-c3ccc(Br)cc3)c2-c2cn(-c3ccccc3)nc2-c2cccnc2)C1`, the growth was 92.1%.

On to `C/C=C/C1=CN2C(=O)c3cc(OC4OC(C)C(NC)C(C)(O)C4O)c(C)c(O)c3N=C[C@@H]2C1` (stereo not given in full), for which the growth was -4.33% (active). The result for `COc1ccc2c(CCc3ccc(Cl)cc3)c3[n+](cc2c1OC)CCc1cc2c(cc1-3)OCO2` reads 10%; that for `C=C1C(=O)O[C@@H]2C3C(=C(C)CC[C@@H]12)CC1O[C@]13C` (stereo not given in full), 77.6% [6.75 µM]; that for `CCN(CC)CCCC(C)NCCCNc1cccc2cccnc12` (stereo not given), -5.92% (active). Regarding `NCC(O)C(O)C(O)C(O)CO` (stereo not given), the growth is 114%. Consider `Cc1ccc2[nH]c(=S)n(-c3ccc(S(=O)(=O)Nc4ccc(Cl)nn4)cc3)c(=O)c2c1`, for which the growth is 100%. The figure for `Nc1c(C(=O)Nc2ccccc2Cl)sc2nc3c(cc12)CN(Cc1ccccc1)CC3` is 75.6%; for `O=[N+]([O-])c1ccc(SSc2ccc([N+](=O)[O-])cc2Cl)c(Cl)c1` it is 92.5%; for `Cc1ccc(C(=O)NCCNc2nccc(-c3c(-c4cccc(F)c4)nc4sccn34)n2)cc1` it is 95.5%. Regarding `COc1ccc(CCN(CC(=O)N(CC(N)=O)C2CCC[C@@H]2OCc2ccccc2)C(=O)CN(C(=O)CN(CCc2ccc(Cl)cc2)C(=O)CN(C(=O)CN(C)Cc2ccccc2F)[C@H](C)C2CCCCC2)[C@H](C)C2CCCCC2)cc1OC` (stereo not given in full), the growth was -24.4% (active). The result for `COc1cccc2c1c1nc3cc(C)c(C)cc3nc1n2CCN(C)C` reads 15.3%; that for `COC(=O)c1nc(-c2ccccc2)oc1S(=O)(=O)N1CCCC(C)C1` (stereo not given), 15%; that for `COc1cc2ncnc(Oc3ccc(NC(=O)Nc4ccc(C5(C#N)CCCC5)cc4)c4ccccc34)c2cc1OC`, 72.6%. Turning to `COc1ccc(/C(C)=C(\c2ccc(OCCN3CCCCCC3)cc2)c2ccc(OC(=O)C3CCCCC3)cc2)cc1`, the growth is -41.1% (active). The figure for `COc1ccc(Oc2ccc(/C=C/C(=O)c3cc4ccccc4oc3=O)cc2)cc1` is 31.1%.

On to `C=C1C(=O)O[C@H]2[C@H]1CC/C(COC(=O)NCCc1c[nH]c3ccc(Cl)cc13)=C\CC[C@@]1(C)O[C@@H]21`, for which the growth is -26.2% (active).

With `O=c1c2sc3ncc(Br)cc3c2ncn1-c1cccc(Cl)c1`, the growth is 84.5%.

Take `Cc1nn(-c2ccccc2)c(-n2ccnc2)c1/C=N/Nc1nc(-c2ccc(Cl)c(Cl)c2)cs1`: the growth is 76.6%.

As to `O=C(Nc1ccc(OS(=O)(=O)c2ccc(F)cc2)cc1)c1ccc(Cl)cc1`, the growth is 90.9%. For `C#CCOC(=O)/C=C/c1cn(-c2ccccc2)nc1-c1ccc(OC)cc1`, the growth was 110%. The figure for `CC1(C)C(=O)/C(=C\c2cccnc2)C[C@]2(C)[C@H]3CC[C@@H]4[C@@H](C(=O)/C=C/c5ccncc5)CC[C@@]4(C)[C@]3(C)CC[C@@H]12` is -11% (active); for `C(=C1c2ccccc2-c2ccccc21)c1ccccn1` it is 52.3%.
